Experiment [1] is described as follows: NCI Yeast Anticancer Drug Screen. Data for the rad50 strain (AID 155).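 Note: 0% = growth of vehicle-only cultures of the same strain.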 As to conditions: S. cerevisiae rad50 strain growth inhibition, stronger effect = higher value. In a few lines: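 A DNA repair-deficient yeast mutant serves as the test organism; compound-induced growth inhibition is calculated against vehicle-treated cells.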
The nature of experiment [2]: NCI Yeast Anticancer Drug Screen. Data for the mec2-1 strain (AID 157). As to conditions: S. cerevisiae mec2-1 strain, stronger effect = higher value. An outline of the steps:
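Vehicle-treated cultures served as reference for growth inhibition of compound-exposed mec2-1 yeast.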

Experiment [3] is described as follows: NCI Yeast Anticancer Drug Screen. Data for the sgs1 mgt1 strain (AID 161).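 Note: 0% = growth of cultures given vehicle only.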 As to conditions: S. cerevisiae sgs1 mgt1 strain, stronger effect = higher value. In a few lines: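 Read-out: growth inhibition vs vehicle controls. Cells: mutant yeast strain deficient in DNA damage repair.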
Experiment [4] in a line: NCI Yeast Anticancer Drug Screen. Data for the cln2 rad14 strain (AID 165).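 Note: 0% = growth equal to vehicle treated cultures.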 As to conditions: S. cerevisiae cln2 rad14 strain, stronger effect = higher value. An outline of the steps:
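Each compound was tested on cln2 rad14 yeast. Inhibition of growth was calculated against vehicle-exposed controls.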

A short description of experiment [5]: NCI Yeast Anticancer Drug Screen. Data for the bub3 strain (AID 167). As to conditions: S. cerevisiae bub3 mutant strain, stronger effect = higher value. An outline of the steps: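 Inhibition values come from growth of compound-treated mutant yeast normalised to vehicle-treated controls.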
A short description of experiment [6]: NCI Yeast Anticancer Drug Screen. Data for the mlh1 rad18 strain (AID 175). As to conditions: S. cerevisiae mlh1 rad18 strain growth inhibition, stronger effect = higher value. An outline of the steps:
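Vehicle-treated cultures served as the reference for growth inhibition in a yeast strain carrying DNA damage repair alterations exposed to each compound.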

Where [7] appears, read: at 5.0 µM (retest, dose inferred, filed as 0.5).
The mark [8] stands for this setting: at 50.0 µM (retest, dose inferred, filed as 5.0).

The panel holds about 79,000 compounds, 15% with a hit somewhere; the sample as a whole holds those more often. A number with no mark means an inactive call. Calls of active or inactive are those of the source. Cut-off read from the data, not from the text of the source: active = growth inhibition above about 70%; inactive = the rest.

In the case of `CNC(C)C(=O)c1ccc2ccc3ccccc3c2c1` (configuration not stated), the growth inhibition in experiment [1] (setting [7]) is -3%; in experiment [1] (setting [8]), 24%; in experiment [1] (at 50.0 µM), 54.5%; in experiment [2] (setting [7]), -5%; in experiment [2] (setting [8]), 12%; in experiment [2] (at 50.0 µM), 46.6%. Moreover, the growth inhibition in experiment [3] (setting [7]) was -2%; in experiment [3] (setting [8]), 34%; in experiment [3] (at 50.0 µM), 58.9%; in experiment [4] (setting [7]), 0%; in experiment [4] (setting [8]), 16%; in experiment [4] (at 50.0 µM) it was 17.6%. Moreover, the growth inhibition is -3% in experiment [5] (setting [7]); 24% in experiment [5] (setting [8]); 67.8% in experiment [5] (at 50.0 µM); -6% in experiment [6] (setting [7]); 28% in experiment [6] (setting [8]); 71.5% (active) in experiment [6] (at 50.0 µM).

Turning to `Cc1ccc(S(=O)(=O)NC2(C=O)CCC(C(C)(C)C)CC2)cc1` (configuration not stated), the growth inhibition in experiment [1] (setting [7]) was 15%; in experiment [1] (setting [8]) it was 86% (active); in experiment [1] (at 50.0 µM), 77.7% (active); in experiment [2] (setting [7]), 20%; in experiment [2] (setting [8]) it was 88% (active); in experiment [2] (at 50.0 µM) it was 68.4%. Also, the growth inhibition is 25% in experiment [3] (setting [7]); 84% (active) in experiment [3] (setting [8]); 82% (active) in experiment [3] (at 50.0 µM); 20% in experiment [4] (setting [7]); 92% (active) in experiment [4] (setting [8]); 77.5% (active) in experiment [4] (at 50.0 µM). For the same compound, the growth inhibition in experiment [5] (setting [7]) was 19%; in experiment [5] (setting [8]), 88% (active); in experiment [5] (at 50.0 µM), 84.7% (active); in experiment [6] (setting [7]) it was 37%; in experiment [6] (setting [8]) it was 95% (active); in experiment [6] (at 50.0 µM), 81% (active).

Consider `Oc1[nH]c2ccccc2c1N=NC(=S)N1CCCCCC1`, for which the growth inhibition is 6% in experiment [1] (setting [7]); 98% (active) in experiment [1] (setting [8]); 54.5% in experiment [1] (at 50.0 µM); -5% in experiment [2] (setting [7]); 97% (active) in experiment [2] (setting [8]); 72.2% (active) in experiment [2] (at 50.0 µM). Besides, the growth inhibition is -13% in experiment [3] (setting [7]); 98% (active) in experiment [3] (setting [8]); 83.2% (active) in experiment [3] (at 50.0 µM); -17% in experiment [4] (setting [7]); 98% (active) in experiment [4] (setting [8]); 78.5% (active) in experiment [4] (at 50.0 µM). Also, the growth inhibition in experiment [5] (setting [7]) is -28%; in experiment [5] (setting [8]) it was 99% (active); in experiment [5] (at 50.0 µM) it was 87.1% (active); in experiment [6] (setting [7]) it was -8%; in experiment [6] (setting [8]), 98% (active); in experiment [6] (at 50.0 µM), 79.8% (active).

`COc1ccc(C(O)(c2ccccc2)c2ccccc2)cc1`: the growth inhibition in experiment [1] (setting [7]) was -5%; in experiment [1] (setting [8]), 98% (active); in experiment [1] (at 50.0 µM) it was 99.1% (active); in experiment [2] (setting [7]) it was -4%; in experiment [2] (setting [8]), 99% (active); in experiment [2] (at 50.0 µM), 99% (active). Moreover, the growth inhibition in experiment [3] (setting [7]) is -3%; in experiment [3] (setting [8]) it was 99% (active); in experiment [3] (at 50.0 µM) it was 99.2% (active); in experiment [4] (setting [7]), -5%; in experiment [4] (setting [8]) it was 92% (active); in experiment [4] (at 50.0 µM), 93.9% (active). Moreover, the growth inhibition was 3% in experiment [5] (setting [7]); 87% (active) in experiment [5] (setting [8]); 99.5% (active) in experiment [5] (at 50.0 µM); -6% in experiment [6] (setting [7]); 98% (active) in experiment [6] (setting [8]); 98.7% (active) in experiment [6] (at 50.0 µM).

With `NC(=S)C(=S)N=Cc1c(N)[nH]n(-c2ccccc2)c1=O`, the growth inhibition was -13% in experiment [1] (setting [7]); -1% in experiment [1] (setting [8]); 57.8% in experiment [1] (at 50.0 µM); -10% in experiment [2] (setting [7]); 15% in experiment [2] (setting [8]); 48.8% in experiment [2] (at 50.0 µM). In addition, the growth inhibition was 9% in experiment [3] (setting [7]); 3% in experiment [3] (setting [8]); 53.8% in experiment [3] (at 50.0 µM); 32% in experiment [4] (setting [7]); 26% in experiment [4] (setting [8]); 61.6% in experiment [4] (at 50.0 µM). Also, the growth inhibition is 19% in experiment [5] (setting [7]); 37% in experiment [5] (setting [8]); -10.6% in experiment [5] (at 50.0 µM); -4% in experiment [6] (setting [7]); 15% in experiment [6] (setting [8]); 44.6% in experiment [6] (at 50.0 µM).

Turning to `Cc1nc(N)nc(-c2ccccc2)c1N=Nc1ccc(Cl)cc1`, the growth inhibition is -2% in experiment [1] (setting [7]); 61% in experiment [1] (setting [8]); 54.9% in experiment [1] (at 50.0 µM); 17% in experiment [2] (setting [7]); 73% (active) in experiment [2] (setting [8]); 29.1% in experiment [2] (at 50.0 µM). The growth inhibition in experiment [3] (setting [7]) is 1%; in experiment [3] (setting [8]), 74% (active); in experiment [3] (at 50.0 µM) it was 23.9%; in experiment [4] (setting [7]) it was -7%; in experiment [4] (setting [8]) it was 56%; in experiment [4] (at 50.0 µM), 51.3%. In addition, the growth inhibition in experiment [5] (setting [7]) is -1%; in experiment [5] (setting [8]), 86% (active); in experiment [5] (at 50.0 µM), 88.2% (active); in experiment [6] (setting [7]), -13%; in experiment [6] (setting [8]) it was 89% (active); in experiment [6] (at 50.0 µM) it was 81.7% (active).

As for `O=c1[nH]cnc2c1ncn2CCc1ccccc1`, the growth inhibition in experiment [1] (setting [7]) is 0%; in experiment [1] (setting [8]), -6%; in experiment [1] (at 50.0 µM) it was -11.6%; in experiment [2] (setting [7]) it was -6%; in experiment [2] (setting [8]), -2%; in experiment [2] (at 50.0 µM), -1.55%. The growth inhibition was -3% in experiment [3] (setting [7]); -5% in experiment [3] (setting [8]); -4.45% in experiment [3] (at 50.0 µM); -4% in experiment [4] (setting [7]); 3% in experiment [4] (setting [8]); 49.1% in experiment [4] (at 50.0 µM). The growth inhibition in experiment [5] (setting [7]) was 0%; in experiment [5] (setting [8]), 4%; in experiment [5] (at 50.0 µM) it was 4.85%; in experiment [6] (setting [7]) it was 4%; in experiment [6] (setting [8]), -10%; in experiment [6] (at 50.0 µM), -19.8%.

On to `COc1ccc(C(=O)CC(=O)c2ccccc2)cc1`, for which the growth inhibition in experiment [1] (setting [7]) is 1%; in experiment [1] (setting [8]) it was 99% (active); in experiment [1] (at 50.0 µM), -6.2%; in experiment [2] (setting [7]) it was -1%; in experiment [2] (setting [8]), 99% (active); in experiment [2] (at 50.0 µM) it was 17.8%. The growth inhibition in experiment [3] (setting [7]) was 2%; in experiment [3] (setting [8]) it was 99% (active); in experiment [3] (at 50.0 µM), 20.4%; in experiment [4] (setting [7]) it was -15%; in experiment [4] (setting [8]), 99% (active); in experiment [4] (at 50.0 µM), -17.3%. For the same compound, the growth inhibition in experiment [5] (setting [7]) is 24%; in experiment [5] (setting [8]) it was 99% (active); in experiment [5] (at 50.0 µM) it was 80% (active); in experiment [6] (setting [7]) it was 0%; in experiment [6] (setting [8]) it was 99% (active); in experiment [6] (at 50.0 µM) it was 14.1%.

On to `CCC(CC)C1(C(=O)OCCN(CC)CC)CCCCC1`, for which the growth inhibition in experiment [1] (setting [7]) was 1%; in experiment [1] (setting [8]), 48%; in experiment [1] (at 50.0 µM), 72.5% (active); in experiment [2] (setting [7]) it was -1%; in experiment [2] (setting [8]), 13%; in experiment [2] (at 50.0 µM), 5.8%. Moreover, the growth inhibition in experiment [3] (setting [7]) is -2%; in experiment [3] (setting [8]), 20%; in experiment [3] (at 50.0 µM), 45%; in experiment [4] (setting [7]), 2%; in experiment [4] (setting [8]), 9%; in experiment [4] (at 50.0 µM), 3.5%. The growth inhibition in experiment [5] (setting [7]) is -1%; in experiment [5] (setting [8]) it was 48%; in experiment [5] (at 50.0 µM), 73% (active); in experiment [6] (setting [7]), 4%; in experiment [6] (setting [8]) it was 32%; in experiment [6] (at 50.0 µM) it was 43.2%.
